Screening results from PubChem.
Hits are enriched below; roughly 2.4% of the tested compounds scored in any of these assays.
CHO-K1 Ca ag: nonselective activator or artifact in parental CHO-K1 cells; Fluo-8 calcium fluorescence; scaled to maximal ATP response, vehicle zero; activation, % at 3 µM; 360,000 compounds, 0.48% hits; AID 602248; in the data active = activation above about 15%;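 also: untransfected CHO-K1 host cells lacking M1 receptor as counterscreen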
CHO-K1 Ca antag: counter-screen for M1 antagonists: effect in parental CHO-K1 cells; ATP-induced calcium, Fluo-8 fluorescence; inhibition, % at 3 µM; 360,000 compounds, 0.6% hits; AID 602250;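 active = inhibition above a per-plate cutoff, the plate's mean sample inhibition plus 3 SD, cut at about 24% in these data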;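 also: 0% = DMSO plus EC80 ATP and 100% = DMSO alone without ATP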
M1 antag: blocks human M1 muscarinic receptor | P11229 | inhibition, % at 3 µM | CHO-K1 hM1, Fluo-8 calcium fluorescence, ACh EC80 antagonist | 360,000 compounds, 1.3% hits;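 active = percent inhibition above its own plate's cutoff, namely the mean of that plate's compound wells plus 3 SD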;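 also: peak over basal fluorescence ratio during 140 s after agonist addition; 0% = ACh EC80 plus DMSO and 100% = DMSO alone without agonist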
Target sequence (P11229 whole entry, looked up): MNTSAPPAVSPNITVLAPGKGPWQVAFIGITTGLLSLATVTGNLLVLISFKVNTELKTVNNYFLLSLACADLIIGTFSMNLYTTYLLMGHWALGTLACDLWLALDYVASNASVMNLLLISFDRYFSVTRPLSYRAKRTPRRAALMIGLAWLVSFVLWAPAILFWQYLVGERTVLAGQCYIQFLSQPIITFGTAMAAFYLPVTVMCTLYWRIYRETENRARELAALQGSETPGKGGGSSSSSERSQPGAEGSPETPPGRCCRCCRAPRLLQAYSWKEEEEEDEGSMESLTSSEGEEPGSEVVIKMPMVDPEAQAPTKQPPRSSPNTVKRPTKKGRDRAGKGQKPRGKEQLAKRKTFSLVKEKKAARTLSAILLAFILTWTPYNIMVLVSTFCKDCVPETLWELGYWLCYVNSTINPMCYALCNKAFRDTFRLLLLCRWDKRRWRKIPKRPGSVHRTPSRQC
M1 ag: activates human CHRM1 receptor; P11229; CHO-K1 hM1, Fluo-8 calcium fluorescence, agonist mode; 0% DMSO, 100% acetylcholine EC100; activation, % at 3 µM; 360,000 compounds, 0.33% hits;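 active = activation above the run's mean compound activation plus 3 SD, cut at about 16% in these data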;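 also: peak over basal fluorescence ratio within a 140 s kinetic read after compound addition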
CHO-K1 Ca PAM: nonselective activator or artifact in parental CHO-K1 calcium assay; activation, % at 3 µM; ATP EC20, Fluo-8 calcium fluorescence; 0% at ATP EC20, 100% at ATP max; 360,000 compounds, 0.02% hits;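 active = activation above the run cutoff, the mean activation of all test compounds plus 3 SD, cut at about 40% in these data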;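 also: peak over basal fluorescence ratio in a 140 s read after ATP addition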
CHRM1 PAM: positive allosteric modulators of human M1 muscarinic receptor; P11229; CHO-K1 hM1, Fluo-8 calcium fluorescence, ACh EC20; 0% = ACh EC20, 100% = maximal ACh; activation, % at 3 µM; 360,000 compounds, 0.088% hits; in the data active = activation above about 19%, passing the limit was not always enough
Starred values were filed as active, the others as inactive.

SMILES	CHO-K1 Ca ag	CHO-K1 Ca antag	M1 antag	M1 ag	CHO-K1 Ca PAM	CHRM1 PAM
O=C(CSc1nc2c(c(=O)[nH]1)CCC2)Nc1cccc(Cl)c1	0	-1	-12	17*	9	15
O=C(COC(=O)c1c2c(nc3ccccc13)CCCC2)Nc1ccc2c(c1)OCO2	4	5	32*	0	-1	-8
Cc1cc2n(n1)C(c1sccc1C)Nc1c(C)cccc1-2 (configuration not stated)	0	25*	2	0	-6	12
Cc1sc2ncnc(NCC(O)c3ccccc3)c2c1C (configuration not stated)	17*	14	16	-1	7	-11
COc1cccc2cc(C(=O)NCc3ccccc3Br)c(=O)oc12	0	-1	4	-4	12	4
C=CCn1c(C)c(C(C)=O)c(N2CCN(c3ccccc3)CC2)nc1=S	3	-7	89*	-1	21	-22
O=C(O)CC(NS(=O)(=O)c1cccc2nsnc12)c1ccc(F)cc1 (configuration not stated)	0	2	-5	-2	-4	3
CN(Cc1ccccc1)C(=O)CCC1CCN(S(=O)(=O)N(C)C)CC1	1	-11	-4	-2	13	5
O=c1c(Cl)c(N2CCNCC2)cnn1C12CC3CC(CC(C3)C1)C2	1	-13	35*	-8	-14	-21
Cc1ccc(C(OCC(O)CNCc2ccc(F)cc2)c2ccccc2)cc1 (configuration not stated)	17*	36*	8	7	12	3
Cc1c(C(=O)Nc2ccc(F)cc2)nnn1-c1cccc(C(F)(F)F)c1	8	18	12	-2	-7	-5
Cn1c(N2CCN(C(c3ccccc3)c3ccccc3)CC2)nc2ccccc21	1	25*	32*	-7	-18	-20
N#Cc1ccccc1OCCCN1CCC(Cc2ccccc2)CC1	2	5	35*	-7	0	-28
O=C(CN1CCOCC1)Nc1ccccc1F	0	-4	-10	-3	4	30*
COc1ccccc1CN(C)C(=O)c1cc(-c2cccs2)nc2ccccc12	7	-4	27*	-4	0	-12
COc1ccc(NC(=O)NCCCN2CCC(Cc3ccccc3)CC2)cc1	1	-1	-1	-8	-1	-2
NC(=O)c1ccccc1N/C=C1\CCCCC1=O	0	11	1	-1	-8	-4
Cc1cc(C)c(NC(=O)CN(C)CC(=O)Nc2cccc(S(=O)(=O)N(C)c3ccccc3)c2)c(C)c1	9	-9	36*	-1	-1	-14
COc1ccc(S(=O)(=O)Nc2ccc3c(c2)C(=O)N([C@H](C)CO)C[C@H](C)[C@@H](CN(C)C(=O)Nc2c(C)noc2C)OCCCC[C@H](C)O3)cc1	1	-17	2	40*	22	-29
CCCCCNCc1ccc(Br)cc1	1	0	5	7	-11	3
CC(=O)/C(=C/Nc1ccc(Oc2ccccc2)cc1)c1ccccc1	1	-21	11	-4	16	-14
CCNC(=S)NNc1nnc(-c2ccccc2)c(-c2ccccc2)n1	0	-3	-12	-3	0	11
O=C(Nc1cccc(-c2nc3ccccc3o2)c1)c1ccc(N2C(=O)C3C4C=CC(C4)C3C2=O)cc1 (configuration not stated)	3	-7	37*	1	18	-11
Cc1cc2c(NC(=O)Nc3ccc(C(F)(F)F)cc3)cccc2nn1	5	32*	8	5	-26	-3
CCC(C)N1CCN(C(=O)C2CCN(S(=O)(=O)c3c(C)noc3/C=C/c3ccco3)CC2)CC1 (configuration not stated)	-1	10	80*	-6	-18	-24
SMILES	CHO-K1 Ca ag	CHO-K1 Ca antag	M1 antag	M1 ag	CHO-K1 Ca PAM	CHRM1 PAM
Cc1ccccc1Cn1c(C)c(C(=O)NCc2cccc(Cl)c2)sc1=O	2	-11	-8	0	14	7
C[C@@H]1CCCCCCCCCCC1=O	-1	2	-11	-3	-21	9
Cc1cccc(N2CCN(C(=O)Cc3ccc(-n4c(=O)[nH]c5ccsc5c4=O)cc3)CC2)c1C	3	-4	23	-7	0	-10
CC(OC(=O)c1ccc(Cl)nc1)C(=O)Nc1ccc(S(=O)(=O)N2CCCC2)cc1 (configuration not stated)	1	-3	36*	-7	-8	-25
COc1ccc(NC(=O)CSc2nnc(C3CC3)n2C)cc1	0	8	-6	-13	-4	11
O=c1cc(-c2ccc(O)cc2)oc2cc(O)cc(O)c12	0	8	-12	-1	-12	-1
Cc1cc(Nc2ccc(Cl)cc2)nc(-c2ccccc2O)n1	1	-7	-2	-4	16	-1
O=C(COC(=O)c1cc(Br)ccc1O)Nc1ccc2c(c1)OCCO2	0	-11	0	-2	-10	1
CC1CCN(CC(=O)Nc2ccc(S(=O)(=O)NC3CC3)cc2)CC1	0	-4	74*	-6	-1	-25
O=C(COc1ccccc1[N+](=O)[O-])N1CCN(C(=O)c2ccco2)CC1	1	0	-5	-2	-1	7
O=C(Nc1ccc(S(=O)(=O)N2CCOCC2)cc1)c1ccccc1Br	2	-2	-7	-4	10	5
CN(C)CCCN(C(=O)c1ccc2ccccc2c1)c1nc2cc3c(cc2s1)OCO3	3	-8	2	-1	-4	-1
CC1CCN(S(=O)(=O)c2ccc(NC(=O)CN3CCCC3)cc2)CC1	4	-22	-1	-3	-8	8
Cc1cc2c(c(=O)n1Cc1ccco1)C(c1cccnc1)C(C#N)=C(N)O2 (configuration not stated)	0	26*	-3	0	-8	15
Cc1ccc(C(=O)NC(C)c2ccc(S(N)(=O)=O)cc2)s1 (configuration not stated)	0	-8	1	-1	12	29*
Cc1ccc(C(CNS(=O)(=O)c2ccccc2)N2CCN(C)CC2)cc1 (configuration not stated)	0	-4	-21	-4	9	25*
Cc1ccc(S(=O)(=O)NCCC(=O)N2CCC(C(N)=O)CC2)cc1C	1	-11	-20	1	7	24*
